Screening results from PubChem BioAssay.
An excerpt weighted towards active compounds, which were near 7.1% of everything screened.
SW480 rereplic = induces DNA re-replication in SW480 colon adenocarcinoma cells. SW480 DNA re-replication, Hoechst DNA content imaging, 48 h. Potency, µM (series often up to 46.1 µM), without a hit: top-dose re-replication activation, hits mostly activators. 1.8% of 340,000 active. AID 624297; also: % of control where 0% means no effect; nearly all actives have a fitted effect of over 55% in size
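Quantitative HTS format with DMSO vehicle controls; 48 hr drug incubation at 37 C, then 40 min Hoechst staining and scanning imager measurement at 405 nm excitation.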
ELG1 repair inh = inhibitors of ELG1-dependent DNA repair in HEK293T cells; HEK293T ELG1-luciferase reporter, luminescence, 16 h; DNA damage induced by 5-fluorouridine; Potency, µM (doses to about 46.1 µM), for the others: at the highest dose activity change, negative = inhibition, actives largely listed as inhibitors; 2.3% of 330,000 active; AID 504467; also: % is scaled to controls: 0 for no effect and ±100 for the full control effect; nearly all actives have a fitted effect of over 55% in size
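Overnight (16 hr) co-exposure of 2,000 cells/well to 5-fluorouridine and compound at 37 °C preceded detection. Luciferase was quantified via ONE-Glo luminescence; loss of signal denotes inhibition.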
ELG1 genotox = induces genotoxicity in HEK293T cells with luciferase-tagged ELG1; HEK293T ELG1-luciferase reporter, luminescence, 16 h; Potency, µM (highest dose often 46 µM), for the others: top-dose activity change, positive = activation, actives largely listed as activators; 1.3% of 330,000 active; AID 504466; also: % of control where 0% means no effect; nearly all actives have a fitted effect of over 60% in size
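HEK293T cells expressing luciferase-tagged ELG1 were exposed to compound or DMSO vehicle for 16 hr at 37 °C and 5% CO2. Luciferase activity was then measured with ONE-Glo after 30 min at room temperature.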
MCF10A rerep = induces DNA re-replication in MCF 10a normal breast cells; MCF 10A DNA re-replication, Hoechst nuclear intensity, 48 h; AID 624296; 2.9% of 350,000 active; Potency, µM (doses to about 46.1 µM), for inactives: at the highest dose activity, positive = re-replication, most hits filed as activators; also: % of control where 0% means no effect; nearly all actives have a fitted effect of over 50% in size
p53 reactivation = mutant p53 re-activation in reporter cells; 0.063% of 320,000 active; H1299 p53-A138V BP100-luciferase reporter, luminescence, 24 h; Potency, µM (titrated, usually from 92.2 µM), without a hit: at the top dose activity change, positive = activation, usual class: activators; also: % of control where 0% means no effect; nearly all actives have a fitted effect of over 45% in size
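H1299 (p53-null), stable ts p53-A138V + BP100-Luc; 1000 cells/well, Opti-MEM/10% FBS; cpd 4 pt, 1:5; 24 h, 37 deg C, 5% CO2; detection reagent 10 min RT; luminescence.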
A-T KAP1 phos = potential ataxia-telangiectasia treatments restoring KAP-1 phosphorylation | F2112 A-T fibroblasts, KAP-1 phosphorylation AlphaLISA; neocarzinostatin DNA damage 30 min before lysis | Potency, µM (titrated, usually from 57.5 µM), inactives show at the highest dose activation, hits mostly activators | 0.19% of 320,000 active | AID 485349; also: % of control where 0% means no effect; nearly all actives have a fitted effect of over 45% in size
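ATM-like activity read as KAP-1 phosphorylation via AlphaLISA donor/acceptor antibody pairs after lysis and 6 hr at 25C. Cells were ATM-null patient fibroblasts (F2112, hTERT), dosed 60 min, then exposed to the DSB inducer NCS for 30 min.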
* = called active by the depositor; ? = inconclusive; . = not tested or not shown; [ ] = remark or other dose. Calls follow the shape of the dose curve; as a rule, active = well fitted curve in the direction sought with a large enough effect; inconclusive = small, poorly fitted or top-dose-only effect, or another doubt; inactive = no such curve, though single readings can be large; an effect the other way counts as inactive or inconclusive. Potency is read from the fitted curve at half-maximal effect.

SMILES	SW480 rereplic	ELG1 repair inh	ELG1 genotox	MCF10A rerep	p53 reactivation	A-T KAP1 phos
CCOC(=O)c1sc(NC(=O)c2ccc(C)o2)nc1C	0.0%	?	5.8µM*	1.8%	-7.8%	6.5%
CN(C(=O)c1ccc(NC(=O)Cc2cccc(NC(=O)C3CCCN(C(=O)C4CCC4)C3)c2)cc1)C1CCCC1 (stereo not given)	?	?	-2.8%	?	-11.5%	?
CCC(Br)C(=O)Nc1ccc(OC)cc1 (stereo not given)	-9.0%	?	2.2%	-5.3%	-2.3%	-5.6%
C=CCN1CCCC1CNC(=O)c1cc(S(N)(=O)=O)cc(OC)c1OC (stereo not given)	-0.4%	.	.	7.4%	.	.
COc1cc2c(cc1OC)C1O[C@](c3ccsc3)(C2)OC2=C1C(=O)CC(C)(C)C2	.	.	.	.	.	-0.5%[11.5 µM]
COc1cc(C#N)ccc1OCC(=O)Nc1cccc(S(=O)(=O)N2CCCC2)c1	-5.0%	-26.9%	-9.5%	5.9%	-2.9%	?
Cc1onc(-c2c(F)cccc2Cl)c1C(=O)OCC(=O)c1c[nH]c2ccccc12	-6.5%	23.1µM*	-10.7%	-5.5%	0.8%	5.6%
CCc1nccn1C(=O)c1cnn2c(C(F)F)cc(-c3ccc(C)cc3)nc12	?	?	-3.2%	18.4µM*	0.1%	-3.7%
Cc1cc(NCc2ccccn2)n2ncc(-c3ccccc3)c2n1	0.82µM*	?	?	11.9%	?	3.1%
COC(=O)c1c(C)oc2ccc(N(C(=O)c3ccncc3)S(=O)(=O)c3ccc(C)cc3C)cc12	23.5%	?	-0.3%	14.6µM*	-3.0%	-1.4%
CCC1Nc2ncnc(N3CCc4ccccc4C3)c2N(Cc2ccc(Cl)cc2)C1=O (stereo not given)	?	?	-3.7%	?	-7.3%	5.1%
COc1ccc(C(=O)NC(=S)Nc2cccc(S(=O)(=O)N3CCOCC3)c2)cc1	?	?	-13.2%	16.4µM*	-2.0%	-3.0%
CN(CCc1ccccc1)C1CCCN(C(=O)Cn2cccn2)C1 (stereo not given)	2.0%	3.3%	4.5%	1.0%	8.8%	16.2%
COc1ccc(/C=N/Nc2ccc([N+](=O)[O-])cc2)cc1O	16.4µM*	?	11.6µM*	11.6µM*	?	-4.5%
Cc1ccc(OCC(=O)O/N=C(\N)Cc2cccs2)cc1C	1.7%	.	.	5.7%	.	.
COc1cccc(N2CCN(c3ccc4nnc(CCC(=O)Nc5ccc(OC)c(OC)c5)n4n3)CC2)c1	0.3%	?	-5.6%	5.0%	2.5%	-1.6%
COC1=C(Nc2ccc(OC)cc2)C(=O)c2ccccc2C1=O	23.1µM*	28.0%	3.6%	?	?	-9.2%
N#Cc1ccc(-c2nc3ccccc3c(=O)n2O)cc1	-19.2%	?	-13.5%	9.7%	-3.3%	?
Cc1cc(NC(=O)c2nn(C)c(C)c2Br)no1	-5.8%	?	?	?	?	3.2%
CN[C@H](C)CCC=C(C)C	3.0%	.	.	23.7µM*	.	.
COC(=O)c1c(C)oc2ccc(N(C(=O)c3ccncc3)S(=O)(=O)c3ccc(C)cc3)cc12	6.51µM*	-12.5%	9.4%	?	17.5%	1.7%
Cc1cc(=O)oc2cc(OCC3CC(c4ccccc4)=NO3)ccc12 (stereo not given)	5.17µM*	6.0%	8.5%	4.11µM*	?	1.7%
Cc1cc(C)c(C)c(S(=O)(=O)N2CCN(c3ncnc4ccccc34)CC2)c1C	1.4%	?	-5.5%	18.4µM*	-5.2%	2.2%
O=C(Nc1nc2cc3c(cc2s1)OCCO3)c1cccs1	23.5%	?	0.411µM*	1.6%	6.3%	-19.2%
